Compounds without any hit were thinned out: in the full panel of roughly 83,000, 20% have a hit.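 In brief: 96-well plates, 48 h treatment, single concentration, percent growth endpoint.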 A number with no mark means an inactive call. Active and inactive are the calls of the source. The calls were made as follows: active = growth percent below 10; inactive = the rest.
Legend:
Experiment in all cases: NCI-60 one-dose screen, 48 h (100 = growth as untreated, 0 = no growth, -100 = all killed)
Settings in all cases: 10 µM unless noted
[1] = tested on: NCI-H23 lung
[2] = tested on: NCI-H226 lung
[3] = tested on: NCI-H322M lung
[4] = tested on: HOP-62 NSCLC
[5] = tested on: NCI-H460 lung
[6] = tested on: HOP-92 NSCLC
[7] = tested on: A549/ATCC NSCLC
[8] = tested on: 786-0 renal
[9] = tested on: COLO 205 colon
[10] = tested on: DU-145 prostate
[11] = tested on: MALME-3M melanoma
[12] = tested on: MDA-MB-231 breast
[13] = tested on: RXF 393 renal
[14] = tested on: SF-268 CNS
[15] = tested on: SF-295 CNS
[16] = tested on: SF-539 CNS
[17] = tested on: UACC-257 melanoma
[18] = tested on: K-562 leukemia
[19] = tested on: M14 melanoma
[20] = tested on: NCI-H522 lung

Row | Compound | growth [1] | growth [2] [%] | growth [3] | growth [4] | growth [5] | growth [6] | growth [7] | growth [8] | growth [9] [%] | growth [10] | growth [11] | growth [12] | growth [13] | growth [14] [%] | growth [15] | growth [16] | growth [17] | growth [18] | growth [19] | growth [20] [%]
1 | CCCCCCNC(=O)c1cc(NCc2cc(O)ccc2O)ccc1O | 87.5% | 92.3 | 89.2% | 70.9% | 94.5% | 24% | 70.5% | 45.9% | 96.9 | 92.6% | 67.4% | 45.2% | 37.4% | 53.8 | 95.8% | 11.8% | 56.1% | – | – | –
2 | CCN(CC)CCNc1ccc(C)c2sc3cc(C)ccc3c(=O)c12 | 72.3% | 95.5 | 68.8% | 62.9% | 43% | 25.2% | 56.2% | 42.9% | – | 67% | 72.5% | 19.4% | 59.1% | 59.1 | 72.9% | 76.3% | 65.5% | -19.6% (active) | -46.2% (active) | –
3 | CCNCCNc1cc(-c2ccc(C#N)cc2)c(C#N)c2nc3ccccc3n12 | 47.5% | 81.1 | 33.6% | 56.6% | -28.1% (active) | 63.3% | – | 28% | – | 33.6% | 51.6% | 6.63% (active) | -10.6% (active) | 35.1 | -64.6% (active) | -77.3% (active) | 57.5% | 23.9% | -6.91% (active) | 31.8
4 | CCCCNCC(=O)Nc1ccc(C(=O)OCC)cc1 | 105% | 89.8 | 105% | 98.7% | 106% | 79.6% | 95.3% | 99.6% | – | 114% | 106% | 103% | 110% | 104 | 99.4% | 105% | 103% | 92.4% | 97.3% | –
5 | O=C1C2=C(CCN(Cc3ccccc3)C2)N2CCN=C2N1Cc1ccc(C(F)(F)F)cc1 | 31% | 25.9 | 37.8% | 31% | 14.7% | 18.8% | 27.6% | 48.8% | – | 33% | 30.4% | -9.28% (active) | 54% | 39.2 | -10.8% (active) | 40.8% | 15.5% | 29.4% | 37.2% | –
6 | Cc1ccc(NC(=O)C(Cl)Cl)cc1 | 95.8% | 79.1 | 84.1% | 98.4% | 102% | 98.2% | – | 104% | – | – | 92.7% | 99.1% | 119% | 105 | 97.8% | 98.4% | 92% | 106% | 109% | 80.9
7 | CCc1cc(Cc2cc(CC)cc(C(C)(C)C)c2O)c(O)c(C(C)(C)C)c1 | 17.5% | 48.6 | 50% | 34.7% | 4.34% (active) | -22.6% (active) | 23.8% | 23.6% | – | 43.1% | 19.5% | 13.8% | 5.58% (active) | 37.6 | -2.11% (active) | 39.6% | 46.7% | 8.51% (active) | – | –
8 | COc1ccc(-c2cn(-c3cccc(C(=O)/C=C/c4cc(OC)c(OC)c(OC)c4)c3)c(=O)[nH]2)cc1 | -2.28% (active) | 32.9 | 106% | 229% | -44.1% (active) | -3.4% (active) | 46.4% | -89.4% (active) | – | 1.51% (active) | 66.2% | 19.4% | -52.8% (active) | 20.1 | 26.4% | -89.1% (active) | 22.8% | 0.142% (active) | – | –
9 | Cc1cc(N(CCCNc2ccnc3cc(Cl)ccc23)Cc2ccccn2)nc(N2CCOCC2)n1 | 90.4% | 90.9 | 94.1% | 85.2% | 99.7% | 66.6% | 86.4% | 86% | – | 113% | 89.8% | 95.2% | 77.3% | 83.3 | 92.9% | 91.4% | 101% | 67.8% | 95.7% | –
10 | COc1ccc(C2=NC(=O)NC2c2ccc(OC)cc2)cc1 (stereo not given) | 68.3% | 74 | 132% | 42.3% | 72.9% | 26% | 82.8% | 38.6% | 58.7 | 88.5% | 75.5% | 73.9% | 108% | 73.3 | 79.7% | 62.4% | 105% | 21.2% | – | –
11 | CCCNCC(=O)Nc1ccc(C(=O)OC(C)(C)CC)cc1 | 102% | 95 | 97% | 99.7% | 104% | 74.4% | 97.1% | 90.8% | – | 101% | 90.9% | 102% | 116% | 99 | 103% | 108% | 105% | 101% | 96.8% | –
12 | COc1ccc(Nc2ncc(Br)c(NCCCNC(=O)C3CCC3)n2)cc1 | 31% | 21.8 | 43.1% | 10.9% | 19.4% | 40% | – | 24.3% | – | 38.9% | 77.7% | -25.7% (active) | -41.2% (active) | 23.4 | 30.9% | 2.94% (active) | 74.3% | 23% | 55.2% | 50.1
13 | N#C/C(=C\c1ccc(Br)cc1)n1nnc2cc(Cl)c(Cl)cc21 | 32.3% | 36.3 | 56.7% | 53.1% | 56.7% | 33.2% | 67.4% | 43.8% | – | 34% | 67.5% | 33% | -6.31% (active) | 59.2 | 65.8% | 49.8% | 52.4% | 8.99% (active) | 31.3% | –
14 | COc1ccccc1NC(=O)Nc1ccc(-c2nc3ccccc3o2)cc1 | 99.4% | 99 | 88.7% | 95.8% | 101% | 111% | 82.2% | 89.2% | – | 101% | 95.3% | 98.5% | 108% | 104 | 96.8% | 96.7% | 101% | 83.4% | 102% | –
15 | CC/C=C/[C@@H]1C=C[C@@H]2CCC[C@H]2[C@@H]1CC[C@H](O)[C@H](C)N | -63.4% (active) | 91.5 | -35.4% (active) | -89.7% (active) | -83.1% (active) | 12% | 3.8% (active) | -92.4% (active) | – | -12.9% (active) | -80.2% (active) | -22.5% (active) | – | 29.2 | -71.3% (active) | -67.6% (active) | -71.5% (active) | -18.6% (active) | -76.4% (active) | –
16 | Cc1c2c(cn1Cc1ccccc1)CCc1cn[nH]c1-2 | 89.2% | 101 | 106% | 89.1% | 101% | 70.1% | 99.3% | 98.1% | – | 117% | 105% | 89.3% | 87.6% | 89.6 | 81.5% | 92.7% | 107% | 51.8% | – | –
17 | Cc1cc(NS(=O)(=O)c2ccccc2)c(OS(=O)(=O)c2ccccc2)cc1C | 98.6% | 101 | 110% | 105% | 106% | 88.1% | 104% | 112% | – | 120% | 113% | 101% | 111% | 105 | 113% | 98.5% | 109% | 88.8% | 96.8% | –
